Assay results from PubChem BioAssay (NCI).
The panel holds about 83,000 compounds, 20% with a hit somewhere; the sample as a whole holds those more often.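 Method: cells in 96-well plates; compound added at one concentration; 48 h incubation; percent growth measured; values under 10 scored active.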 Active and inactive are the calls of the source.

Each molecule was assayed on HS 578T breast (assay: NCI-60 one-dose screen, 48 h (100 = growth as untreated, 0 = no growth, -100 = all killed)). Details: 10 µM unless noted.
Procedure: Growth inhibition of the HS 578T human tumor cell line is measured as a screen for anti-cancer activity. Cells are grown in 96 well plates and exposed to the test compound for 48 hours. Compounds are tested at a single concentration, which is 10^-5 M for most compounds. The reported endpoint is percent growth (GI% or GIPRCNT), where numbers from 0 - 100% represent growth inhibition, and numbers from -100% - 0 represent cell death. For example, a value of 40 represents 60% growth inhibition. A value of 0 means no net growth occurred over the course of the experiment. A value of -40 indicates 40% of cells at the beginning of the experiment died by the end of the experiment. A value of -100 means all cells are dead at the end of the experiment.
NCI-60 Human Tumor Cell Lines Screen was performed using the standard one-dose NCI protocol, which is described in more detail at https://dtp.cancer.gov/discovery_development/nci-60/default.htm.
Compounds with GIPRCNT values below 10 were considered active. Activity score was based on GIPRCNT using the following formula: […]
Score is 0 for GIPRCNT values of 100 or above, 50 for GIPRCNT values of 0, and 100 for GIPRCNT values of -100.

How did the growth turn out when `Cc1cc(C)c2c(-c3nnc(N)s3)cc(=O)oc2c1` was run?
Its growth is 92.4% (inactive).

Which growth does the source give for `COc1cccc(-c2nn(-c3ccccc3)cc2-c2ccnc(NCCNC(=O)Nc3ccccc3)c2)c1` here?
Its growth is 31.4% (inactive).

Which growth does the source give for `COc1cc(N2C(=O)c3nccnc3C2=O)cc(OC)c1OC` here?
The growth was 104% (inactive).

With `COc1cccc(-c2nn(-c3ccccc3)cc2-c2ccnc(NCCCNC(=O)c3cccc(C(F)(F)F)c3)c2)c1` as the molecule, how does the growth read?
Its growth is 33.7% (inactive).

How did the growth turn out when `COC(=O)c1c2c(c[n+]([O-])c1C)C(=O)C=CC2=O` was run?
Its growth is 86.3% (inactive).

Which growth does the source give for `COc1cc2c(cc1-c1c(C)noc1C)ncc1nc(C3CCCCC3)n(C3CCC(OC(F)F)CC3)c12` (stereo not given) here?
Its growth is 52.2% (inactive).

How did the growth turn out when `O=C1Nc2ccccc2/C1=C/c1cn(C(=O)c2c(Cl)cccc2Cl)c2ccccc12` was run?
The growth was 64.7% (inactive).

With `O=C1Nc2ccc(F)cc2C12Nc1cc(Cl)ccc1S2` (stereo not given) as the molecule, how does the growth read?
The growth was 94.4% (inactive).

`COc1ccc(-c2nc3ccc4[nH]ncc4c3c3c2CCCC3)cc1B(O)O` was tested. Which growth did it give?
The growth was 0.224% (active).

How did the growth turn out when `Clc1ccc(-c2c3ccc(=[N+]4CCCCC4)cc-3oc3cc(N4CCCCC4)ccc23)cc1` was run?
The growth was -26.1% (active).

`CN(C)CCC=C1c2ccccc2C(C)(C)c2ccccc21` was tested. Which growth did it give?
The growth was 50.8% (inactive).

Which growth does the source give for `N=C1C(c2nc(-c3ccc(Br)cc3)cs2)=C(O)CN1Cc1cccnc1` here?
The growth was 23% (inactive).

`Cn1c(-c2c(N)n(Cc3cccnc3)c3nc(C#N)c(C#N)nc23)nc2ccccc21` was tested. Which growth did it give?
The growth was 106% (inactive).

For `CCOc1c(C#N)nnc2c(C#N)c(NC(=O)c3ccccc3)nn12`, which growth is on record?
Its growth is 99.8% (inactive).

`CCCCCCCCCCCCCCCCCC1=NCCN1CCOC1=C(Cl)C(=O)c2ccccc2C1=O` was tested. Which growth did it give?
Its growth is 90.1% (inactive).

Which growth does the source give for `O=C(CCc1nnc(CN(c2ccccc2)c2ccccc2)o1)c1nc2ccccc2[nH]1` here?
Its growth is 92.3% (inactive).

How did the growth turn out when `C[n+]1cc2c3c(ccc2c2ccc4cc5c(cc4c21)OCO5)OCO3` was run?
The growth was -2.95% (active).

Which growth does the source give for `CN(c1ccccc1)c1ccc2c(c1)OCCC21CC1Nc1cnccc1C(=O)O` (stereo not given) here?
The growth was 80.8% (inactive).

How did the growth turn out when `Cc1ccc(-c2cc3c(cc2O)C2CCCCC2(N2CCOCC2)O3)cc1` (stereo not given) was run?
The growth was 108% (inactive).

How did the growth turn out when `COc1ccc(-c2nc(SCCC(C)C)nc(N/N=C\c3cccc(Cl)c3)c2C#N)cc1` was run?
The growth was 20.7% (inactive).

Which growth does the source give for `CN1CCN(C(=O)c2c3c(n4ccccc24)C(=O)c2ncccc2C3=O)CC1` here?
Its growth is 52.5% (inactive).

`CC1SC(c2ccc(OCc3ccccc3)cc2)N(NC(=O)C(O)(c2ccccc2)c2ccccc2)C1=O` (stereo not given) was tested. Which growth did it give?
Its growth is 74.6% (inactive).

`C=CC(=O)Nc1cccc(Oc2nccc(Nc3nnc(C4CC4)s3)n2)c1` was tested. Which growth did it give?
Its growth is 91.6% (inactive).

Which growth does the source give for `CC(=O)N1N=C(c2ccc(Nc3nc(Nc4ccc(F)cc4)nc(Nc4ccc(F)cc4)n3)cc2)CC1c1cccc([N+](=O)[O-])c1` (stereo not given) here?
Its growth is 96.5% (inactive).

With `COc1nc(N(C)O)nc(N(C)O)n1` as the molecule, how does the growth read?
Its growth is 87.9% (inactive).

How did the growth turn out when `C=C1C(=O)O[C@H]2[C@H]1CC/C(COC(=O)C(=O)c1c[nH]c3ccc(OC)cc13)=C\CC[C@@]1(C)O[C@@H]21` was run?
The growth was 2.01% (active).

`Cn1cc(-c2csc(-c3cccc(F)c3)n2)c2cccnc21` was tested. Which growth did it give?
Its growth is 15.9% [100 µM] (inactive).

Which growth does the source give for `Cc1cccc(-c2nc(N(C)c3ccc4ncsc4c3)c3ccccc3n2)n1` here?
The growth was 103% (inactive).

How did the growth turn out when `CC1(C)CC[C@]2(C(=O)N3CCOCC3)CC[C@]3(C)C(=CC[C@@H]4[C@@]5(C)CC[C@H](OC(=O)c6cccnc6)C(C)(C)[C@@H]5CC[C@]43C)[C@@H]2C1` was run?
Its growth is 86.7% (inactive).

`CCOc1ccccc1-c1cc(-c2cccs2)c(C#N)c(=O)[nH]1` was tested. Which growth did it give?
Its growth is 76.6% (inactive).

With `CNC(=O)CCN1CCN(CC/C=C2\c3ccccc3Sc3ccc(Cl)cc32)CC1` as the molecule, how does the growth read?
Its growth is 65.4% (inactive).

With `O=S(=O)(Nc1cccc(Cl)c1)c1ccc(-c2cnc(C3CC3)o2)cc1` as the molecule, how does the growth read?
Its growth is 1.3% (active).

`O=c1[nH][n+](-c2ccc(Cl)cc2)no1` was tested. Which growth did it give?
Its growth is 98.5% (inactive).

How did the growth turn out when `O=C(N=c1oc2ccccc2cc1-c1cc2ccccc2[nH]1)c1ccc(Cl)cc1` was run?
Its growth is 63.3% (inactive).

How did the growth turn out when `COc1cc(OC)cc(C2CC(=O)Nc3c2c(C)nn3-c2nc3ccccc3[nH]2)c1` (stereo not given) was run?
The growth was 27.1% (inactive).

Which growth does the source give for `Cc1cc(NCc2cc(Nc3ccnc4cc(Cl)ccc34)ccc2F)nc(N2CCN(c3ccccc3)CC2)n1` here?
The growth was 47.9% (inactive).

`C=CCNc1nc(NN2C(=O)c3cccc4cccc(c34)C2=O)nc(-n2cnc3ccccc32)n1` was tested. Which growth did it give?
The growth was 35.9% (inactive).

With `O=C(/C=C/c1ccc(Cl)nc1)c1ccc(Cl)cc1Cl` as the molecule, how does the growth read?
The growth was 110% (inactive).

How did the growth turn out when `O=C(CSc1nnc(-c2ccc(NC(=O)c3cccnc3)cc2)o1)Nc1cccc(Br)c1` was run?
The growth was 90.6% (inactive).

`Cc1cc(NCc2cc(Nc3ccnc4cc(Cl)ccc34)ccc2F)nc(N2CCCC2)n1` was tested. Which growth did it give?
Its growth is 56.8% (inactive).
